Test [1] is described as follows: qHTS RealTime-Glo MT Cell Viability Assay in HepG2 cells - 8 hour (AID 1224873). Further: nearly all actives have a fitted effect of over 55% in size. Put shortly: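 HepG2 cells mixed with RealTime-Glo MT reagents (NanoLuc plus cell-permeant prosubstrate) were seeded at 600 cells/well, incubated 5 h at 37 C/5% CO2, then pinned with compounds in DMSO; nonlytic luminescence tracked viability during 40 h treatment.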
A general note: qHTS replaces the single test concentration by a dilution series.

Test [2] in a line: qHTS RealTime-Glo MT Cell Viability Assay in HEK293 cells - 40 hour (AID 1224874). Further: nearly all actives have a fitted effect of over 50% in size. Further: potency means the concentration at half of the fitted maximal effect. The settings on record: RealTime-Glo luminescence; max response: hits give low values. Put shortly: (§1)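 600 cells/well were plated with the nonlytic NanoLuc/prosubstrate reagent, pre-incubated 5 h, then given 23 nL of compound in DMSO. Incubation at 37 C for 40 h, with luminescence from viable-cell-reduced substrate read repeatedly from 0 h.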

Test [3] in a line: A CellTox Green Cytotoxicity Assay to monitor cytotoxicity in HEK293 cells - 24 hour (AID 1224875). Further: series mostly up to about 77 µM; nearly all actives have a fitted effect of over 45% in size. Summed up: (§2)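 HEK293 cells, 600/well, were preincubated 5 hours and then exposed to compounds at 37 C for up to 40 hours. A cell-impermeant cyanine dye staining dead-cell DNA was read by fluorescence at 0, 8, 16, 24, 32 and 40 h time points.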
The nature of test [4]: A CellTox Green Cytotoxicity Assay to monitor cytotoxicity in HepG2 cells - 16 hour (AID 1224876). Further: nearly all actives have a fitted effect of over 45% in size. Summed up: (§3)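 HepG2 cells, 600/well, preincubated 5 h with CellTox Green dye, then exposed to Tox21 compounds in DMSO at 37 C for up to 40 h. Dead-cell DNA fluorescence read at the indicated time point.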
Test [5] can be described thus: qHTS RealTime-Glo MT Cell Viability Assay in HepG2 cells - 32 hour (AID 1224877). Further: nearly all actives have a fitted effect of over 55% in size. Summed up:
(§4)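 Cells + NanoLuc/prosubstrate dispensed (600 cells/well) → 5 h at 37 C/5% CO2 → compounds in DMSO transferred → 40 h incubation at 37 C, luminescence read at 0, 8, 16, 24, 32, 40 h.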

The nature of test [6]: A CellTox Green Cytotoxicity Assay to monitor cytotoxicity in HepG2 cells - 24 hour (AID 1224878). Further: nearly all actives have a fitted effect of over 45% in size. Summed up: as §3
Test [7] in a line: A CellTox Green Cytotoxicity Assay to monitor cytotoxicity in HepG2 cells - 40 hour (AID 1224879). Further: nearly all actives have a fitted effect of over 40% in size. Put shortly: as §3
Test [8] is described as follows: qHTS RealTime-Glo MT Cell Viability Assay in HEK293 cells - 0 hour (AID 1224880). Further: top concentration of the series differs between compounds; nearly all actives have a fitted effect of over 45% in size. Summed up: as §1
Test [9] can be described thus: A CellTox Green Cytotoxicity Assay to monitor cytotoxicity in HEK293 cells - 32 hour (AID 1224881). Further: nearly all actives have a fitted effect of over 40% in size. Summed up: as §2
Test [10] can be described thus: A CellTox Green Cytotoxicity Assay to monitor cytotoxicity in HepG2 cells - 0 hour (AID 1224882). Further: nearly all actives have a fitted effect of over 35% in size. Summed up: as §3
Test [11] is described as follows: A CellTox Green Cytotoxicity Assay to monitor cytotoxicity in HepG2 cells - 32 hour (AID 1224883). Further: nearly all actives have a fitted effect of over 50% in size. Put shortly:
as §3

Test [12] can be described thus: A CellTox Green Cytotoxicity Assay to monitor cytotoxicity in HEK293 cells - 8 hour (AID 1224884). Further: nearly all actives have a fitted effect of over 35% in size. Put shortly: as §2
The nature of test [13]: qHTS RealTime-Glo MT Cell Viability Assay in HepG2 cells - 16 hour (AID 1224885). Further: nearly all actives have a fitted effect of over 50% in size. Put shortly: as §4
A short description of test [14]: qHTS RealTime-Glo MT Cell Viability Assay in HEK293 cells - 24 hour (AID 1224886). Further: top concentration of the series differs between compounds; nearly all actives have a fitted effect of over 50% in size. Summed up:
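Tox21 10K qHTS, HEK293, 600 cells/well, RealTime-Glo reagent co-dispensed with cells; 5 h preincubation, compound by pintool, 37 C, luminescence at 0–40 h.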

Test [15] in a line: qHTS RealTime-Glo MT Cell Viability Assay in HEK293 cells - 8 hour (AID 1224887). Put shortly: as §1
Test [16] can be described thus: A CellTox Green Cytotoxicity Assay to monitor cytotoxicity in HEK293 cells - 16 hour (AID 1224888). Further: nearly all actives have a fitted effect of over 35% in size. Put shortly: as §2
Test [17] can be described thus: qHTS RealTime-Glo MT Cell Viability Assay in HepG2 cells - 0 hour (AID 1224889). Further: nearly all actives have a fitted effect of over 50% in size. Summed up: as §4
Test [18] is described as follows: A CellTox Green Cytotoxicity Assay to monitor cytotoxicity in HepG2 cells - 8 hour (AID 1224890). Further: nearly all actives have a fitted effect of over 45% in size. Summed up:
as §3

Test [19] in a line: qHTS assay to identify small molecule antagonists of the estrogen receptor alpha (ER-alpha) signaling pathway using the BG1 cell line in the presence of 0.1 nM 17-beta-estradiol - cell viability counter screen (AID 1259241). Further: nearly all actives have a fitted effect of over 40% in size. Summed up: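 Estradiol-stimulated (0.1 nM) VM7Luc4E2 cells exposed to compounds 22 hr; viability measured by fluorescence of cleaved CellTiter-Fluor substrate after 30 min.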

Test [20] can be described thus: qHTS assay to identify small molecule antagonists of the androgen receptor (AR) signaling pathway using the MDA cell line in the presence of 0.5 nM R1881 - cell viability counter screen (AID 1259242). Further: nearly all actives have a fitted effect of over 45% in size. Put shortly:
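MDA-kb2 cells (MMTV-luciferase, AR/GR responsive) were treated with compounds plus 0.5 nM R1881 (final) for 16 hr at 37C, 0% CO2. Viability was then read in the same wells as live-cell protease fluorescence (CellTiter-Fluor, 30 min).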

Values joined by “and” are separate entries in the source; they are usually repeats but may differ in a detail not shown here. Equal entries are not always repeated. A number with no mark means an inactive call. Inconclusive results are not listed. Active and inactive are the calls of the source. The call rests on the fitted dose curve; in most records, active means well fitted curve in the direction sought with a large enough effect in the repeat runs; inconclusive means weak or mixed curves; inactive means no such curve, though single readings can be large; an effect the other way counts as inactive or inconclusive.
On the % scale 0 is the no-effect control and ±100 the full control effect.

Turning to `O=C1NCC2(CCN(CCc3ccccc3)CC2)O1`, the Potency entry in test [1], in test [3], in test [4], in [5], in test [6] and in test [7] was “inactive” in each case. Further, the Potency entry in test [8], in [9], in test [10], in test [11], in [12] and in [13] was “inactive” throughout. Further, the Potency result in test [14], in test [15], in [16], in test [17], in test [18] and in [19] was “inactive” each time. Besides, the Potency result in [20] is “inactive”. Besides, in test [2], the max response was 2.88%.

For the compound `O=c1n(CC2CO2)c(=O)n(CC2CO2)c(=O)n1CC1CO1` (stereo not drawn), the Potency entry in [1], in test [3], in test [4], in test [5], in [6] and in test [7] was “inactive” throughout. Also, the Potency entry in test [8], in test [9], in [10], in [11], in test [12] and in test [13] was “inactive” in each case. The Potency result in test [14], in [15], in [16], in test [17], in test [18] and in test [20] was “inactive” throughout. Further, the Potency in test [2] was 1370 nM (active).

In the case of `CC(C(O)c1ccc(O)cc1)N1CCC(Cc2ccccc2)CC1` (stereo not drawn), the Potency result in test [1], in test [3], in [4], in test [5], in test [6] and in test [7] was “inactive” in each case. The Potency result in test [8], in [9], in test [10], in test [11], in test [12] and in test [13] was “inactive” each time. Further, the Potency entry in [14], in test [15], in test [16], in [17], in test [19] and in [20] was “inactive” each time. In [2], the max response is -13.3%.

`NC12CC3CC(CC(C3)C1)C2`: the Potency entry in test [1], in [3], in [4], in [5], in test [6] and in test [7] was “inactive” each time. Also, the Potency result in test [8], in test [9], in test [10], in test [11], in test [12] and in test [13] was “inactive” in each case. Moreover, the Potency result in test [14], in test [15], in [16], in [17], in test [18] and in test [19] was “inactive” throughout. For the same compound, the Potency result in test [20] was “inactive”. For the same compound, the max response in [2] was 6.54%.

Take `CO[Si](OC)(OC)c1ccccc1`: the Potency entry in [1], in [3], in test [4], in test [5], in test [6] and in test [7] was “inactive” each time. The Potency entry in [8], in [9], in test [10], in test [11], in test [12] and in test [13] was “inactive” each time. The Potency result in [14], in test [15], in test [16] and in [17] was “inactive” in each case. In addition, in test [2], the max response was 0.242%.

For the compound `CC(C)(O)CCC(C)(C)O`, the Potency result in [1], in test [3], in test [4], in [5], in [6] and in test [7] was “inactive” in each case. Besides, the Potency result in [8], in [9], in [10], in test [11], in [12] and in test [13] was “inactive” in each case. Further, the Potency result in test [14], in [15], in test [16], in test [17], in [18] and in test [19] was “inactive” in each case. Besides, the Potency entry in test [20] was “inactive”. The max response in test [2] is -3.66%.

In the case of `NNCCc1ccccc1`, the Potency result in test [1], in test [3], in [4], in [5], in test [6] and in [7] was “inactive” in each case. For the same compound, the Potency entry in test [8], in [9], in [10], in [11], in test [12] and in test [13] was “inactive” each time. The Potency entry in test [14], in [15], in test [16], in test [17] and in test [18] was “inactive” throughout. Besides, the max response in test [2] was -29.6% and 3.04%.

For the compound `CCOc1ccccc1C(N)=O`, the Potency entry in test [1], in test [3], in test [4], in test [5], in test [6] and in test [7] was “inactive” each time. The Potency result in [8], in test [9], in test [10], in test [11], in test [12] and in [13] was “inactive” each time. Moreover, the Potency entry in test [14], in test [15], in test [16], in [17], in test [18] and in [19] was “inactive” each time. For the same compound, the Potency result in test [20] was “inactive”. In addition, the max response in test [2] is -15.3% and 4.4%.

Take `COc1ccc(COC(C)=O)cc1`: the Potency result in test [1], in [3], in test [4], in test [5], in test [6] and in [7] was “inactive” throughout. For the same compound, the Potency result in test [8], in [9], in [10], in test [11], in test [12] and in test [13] was “inactive” in each case. For the same compound, the Potency entry in test [14], in test [15], in test [16], in test [17], in [18] and in [19] was “inactive” each time. For the same compound, the Potency result in [20] was “inactive”. For the same compound, in [2], the max response was 5.85%.

For `C=C(C)C1CC=C(C)C(OC(C)=O)C1` (stereo not drawn), the Potency entry in [1], in test [3], in test [4], in test [5], in test [6] and in test [7] was “inactive” throughout. In addition, the Potency entry in test [8], in [9], in [10], in test [11], in test [12] and in [13] was “inactive” throughout. Besides, the Potency result in [14], in test [15], in test [16], in [17], in test [18] and in test [19] was “inactive” each time. Besides, the Potency entry in test [20] was “inactive”. For the same compound, the max response in test [2] was -4.93% and 11%.
